HTR5A ag: HTR5A agonists in luminescence cell assay, primary screen, counter-screen for OPRM1-OPRD1 heterodimer agonist project, full-deck HTS | activation, % at 9.3 µM | cell-based | 0.61% of 340,000 active | 5-hydroxytryptamine receptor 5A (Homo sapiens), P47898 | AID 504692, 2011; in the data active means activation mostly above about 9.5%, no sharp cut-off; inactive means mostly below about 7.6%
Target sequence (P47898 whole entry, looked up): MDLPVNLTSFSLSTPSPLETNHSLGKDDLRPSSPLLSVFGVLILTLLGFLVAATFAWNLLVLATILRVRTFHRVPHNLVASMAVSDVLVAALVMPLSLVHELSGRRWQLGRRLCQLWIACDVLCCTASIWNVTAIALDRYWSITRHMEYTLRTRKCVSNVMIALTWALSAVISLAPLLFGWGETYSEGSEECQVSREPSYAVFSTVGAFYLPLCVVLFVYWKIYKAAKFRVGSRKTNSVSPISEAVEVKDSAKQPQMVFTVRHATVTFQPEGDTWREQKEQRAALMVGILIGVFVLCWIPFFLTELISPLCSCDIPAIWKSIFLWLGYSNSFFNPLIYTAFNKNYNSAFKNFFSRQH
MOR-DOR inv ag: inverse agonists of MOR-DOR heterodimerization, primary screen, cell-based, luminescence; Mu-type opioid receptor (Homo sapiens) + Delta-type opioid receptor (Homo sapiens), …; cell-based MOR-DOR heterodimer luminescence, inverse agonism; inhibition, % at 9.3 µM; 0.21% of 340,000 active; in the data active means inhibition above about 22%, passing the limit was not always enough
MOR-DOR ag: agonists of OPRM1-OPRD1 heterodimerization, primary screen, cell-based, luminescence; cells; Mu-type opioid receptor (Homo sapiens) + Delta-type opioid receptor (Homo sapiens), …; activation, % at 9.3 µM; AID 504326, 2011; 0.3% of 340,000 active; in the data active means activation above about 18%
HTR5A inv ctr: HTR5A inverse agonists in luminescence cell assay, primary screen, counter-screen for OPRM1-OPRD1 heterodimer inverse agonist project, full-deck HTS; 5-hydroxytryptamine receptor 5A (Homo sapiens), P47898; HTR5A cell line, inverse agonism; inhibition, % at 9.3 µM; 0.083% of 340,000 active; in the data active means inhibition mostly above about 23%, no sharp cut-off; inactive means mostly below about 18%
A number is an active result; 0 = inactive. Hits are enriched below; roughly 1.1% of the tested compounds scored in any of these assays.

SMILES | HTR5A ag | MOR-DOR inv ag | MOR-DOR ag | HTR5A inv ctr
N#Cc1ccc(Nc2nc(-c3ccc(O)cc3O)cs2)cc1C(F)(F)F | 13 | 0 | 0 | 0
COc1ccc(Cl)cc1S(=O)(=O)N1CCCC1=O | 0 | 0 | 0 | 0
COc1ccccc1NS(=O)(=O)c1cccc(-n2c(O)c(C=Nc3ccccc3C(=O)O)c3ccccc3c2=O)c1 | 14 | 0 | 0 | 0
O=C(NCc1cccs1)C1CCN(S(=O)(=O)c2cccc3cccnc23)CC1 | 14 | 0 | 0 | 0
O=C1CNCc2[nH]c3ccccc3c2N1c1ccccc1 | 0 | 0 | 0 | 0
COc1ccc2c(c1)[nH]c1c(=O)n(/N=C/C3C(C)C=C(C)CC3C)c(=O)[nH]c12 (centres undefined) | 0 | 0 | 0 | 0
CCOC(=O)CSc1nnc(Cn2c(=O)sc3ccccc32)n1C | 11 | 0 | 0 | 0
O=C(NCc1ccco1)c1ccc(C(=O)NCc2ccco2)s1 | 10.4 | 0 | 0 | 0
CC(C)(COC(=O)c1ccccc1)N1CC2CCC(C1)O2 | 0 | 0 | 0 | 0
CC(=O)n1cc([C@H]2C=C(C(N)=O)O[C@@H](OCc3ccc(CO)cc3)C2)c2ccccc21 | 0 | 0 | 0 | 0
CCC(=O)Oc1ccc(C(=O)Nc2ccccc2C(=O)NCC(C)C)cc1 | 0 | 0 | 0 | 0
COc1cc(/C=N\NC(=O)c2ccc(-c3ccccc3)cc2)ccc1OCC(N)=O | 11 | 0 | 20 | 0
CCCNS(=O)(=O)c1ccc(OCC(=O)Nc2ccc3c(c2)OCCO3)c(C)c1 | 9.6 | 0 | 0 | 0
COc1ccccc1NC(=O)OC(C)c1ccc(Cl)cc1 (centres undefined) | 17.2 | 0 | 0 | 0
COC(=O)c1ccc(Cn2nc(-c3cc(C)ccc3C)ccc2=O)cc1 | 0 | 0 | 0 | 0
Cc1cccc(NC(=S)N2CCOCC2)c1C | 11 | 0 | 0 | 0
CCOc1ncccc1C(=O)OCC(=O)NCCc1ccc(S(N)(=O)=O)cc1 | 0 | 0 | 0 | 0
CCOC(=O)/C(=C\c1ccccc1)C(=O)c1cc(C(C)=O)c(Nc2ccccc2)s1 | 0 | 0 | 0 | 0
Cc1cc(/C=C\c2nc(O)c([N+](=O)[O-])c(=O)[nH]2)c(C)n1-c1ccccc1 | 0 | 0 | 34.0 | 0
CN(C)c1ccc(CNc2ccc3c(c2)ncn3C(C)(C)C)cc1 | 0 | 0 | 0 | 0
Cn1c(NC(=O)c2cccc(Cn3cc(Cl)cn3)c2)nc2ccccc21 | 0 | 0 | 0 | 0
Cc1cccc(C(=O)O/N=C2\CCCc3ccccc32)c1 | 12.5 | 0 | 0 | 0
O=C(Nc1cccc(C(F)(F)F)c1)Nc1ccc2[nH]c(=O)[nH]c2c1 | 12.7 | 0 | 0 | 0
COC(=O)Cc1cc(=O)n2c(nc3ccccc32)[nH]1 | 0 | 0 | 0 | 0
Cc1ncc(CO)c2c1Oc1nc(-c3ccccc3F)nc(SCC(=O)N(C)c3ccccc3)c1C2 | 12.2 | 0 | 19.8 | 0
SMILES | HTR5A ag | MOR-DOR inv ag | MOR-DOR ag | HTR5A inv ctr
CC1(C)Oc2ccc(C(=O)N/N=C/c3ccc(O)cc3)cc2NC1=O | 0 | 0 | 0 | 0
O=C(O)C1C2CCC(C2)C1C(=O)NCCc1ccccc1 (centres undefined) | 9.4 | 0 | 0 | 0
CN1CCN(c2ccc(NC(=O)COc3ccc4ccccc4c3)cc2)CC1 | 0 | 0 | 0 | 0
CCOc1ccc(CC(=O)Nc2sc(Cc3ccccc3)cc2C(N)=O)cc1OCC | 9.6 | 0 | 0 | 0
CC12CCC(C(=O)N(CSC(=S)N/N=C\c3ccccc3)C1=O)C2(C)C (centres undefined) | 10.3 | 0 | 0 | 0
O=C(COC(=O)/C=C/c1ccco1)Nc1ccccc1 | 0 | 0 | 0 | 0
Cc1ccc(NC(=O)Cn2c(O)c(N=NC(N)=O)c3ccccc32)cc1 | 0 | 0 | 0 | 0
CN1C2CCC1CC(NS(=O)(=O)c1ccc(C#N)cc1)C2 (centres undefined) | 0 | 0 | 0 | 0
CC(=O)C(Cl)C(=O)Nc1ccccc1 (centres undefined) | 0 | 74 | 0 | 0
COC(=O)N1C(=O)[C@@](c2ccccc2)(C2CCCCC2)N1C(=O)OC | 0 | 0 | 0 | 0
O=C(CCCOc1ccccc1)Nc1ccc(Cl)c(S(=O)(=O)N2CCOCC2)c1 | 0 | 0 | 0 | 0

Source: PubChem BioAssay
